Activity calls are given as the source filed them. Rule for the calls: active = hit-call score of the fitted dose curve at least 0.9, where 1 is the maximum; inactive = score below 0.9.
Molecular target: Glycogen synthase kinase-3 beta (Homo sapiens) (UniProt P49841)
Experiment: ERF_FR_ENZ_hGSK3b: Eurofins (ERF) Enzymatic Radiometric [Km ATP] KinaseProfiler LeadHunter Assay for human GSK3beta (GSK3B) CMGC Kinase
Experimental: ERF_FR_ENZ_hGSK3b is a biochemical, single-readout assay that uses extracted gene-proteins in a cell-free assay. Measurements were taken 1.5 hour after chemical dosing in a 96-well plate. See GSK3beta Human CMGC Kinase Enzymatic LANCE Assay [Km ATP], Cerep.ERF_FR_ENZ_hGSK3b is an assay component calculated from the ERF_FR_ENZ_hGSK3b assay. It is designed to measure enzyme activity using a type of enzyme reporter as detected by fluorescence intensity with LANCE technology.Data from the assay component ERF_FR_ENZ_hGSK3b was analyzed at the assay endpoint, ERF_FR_ENZ_hGSK3b, in the positive analysis fitting direction relative to DMSO as the negative control and baseline of activity. Using a type of enzyme reporter, loss-of-signal activity can be used to understand changes in enzymatic activity as they relate to gene GSK3B. To generalize the intended target to other relatable targets, this assay endpoint is annotated to the kinase intended target family, where the subfamily is serine/threonine kinase.
GSK3b (h) is incubated with 8 mM MOPS pH 7.0, 0.2 mM EDTA, 20 uM […](p) EDEEE (phospho GS2 peptide), 10 mM MgAcetate and [gamma-33P]-ATP (specific activity and concentration as required). The reaction is initiated by the addition of the Mg/ATP mix. After incubation for 40 minutes at room temperature, the reaction is stopped by the addition of phosphoric acid to a concentration of 0.5%. […]

Glycogen synthase kinase-3 beta (Homo sapiens), sequence (P49841 whole entry, looked up): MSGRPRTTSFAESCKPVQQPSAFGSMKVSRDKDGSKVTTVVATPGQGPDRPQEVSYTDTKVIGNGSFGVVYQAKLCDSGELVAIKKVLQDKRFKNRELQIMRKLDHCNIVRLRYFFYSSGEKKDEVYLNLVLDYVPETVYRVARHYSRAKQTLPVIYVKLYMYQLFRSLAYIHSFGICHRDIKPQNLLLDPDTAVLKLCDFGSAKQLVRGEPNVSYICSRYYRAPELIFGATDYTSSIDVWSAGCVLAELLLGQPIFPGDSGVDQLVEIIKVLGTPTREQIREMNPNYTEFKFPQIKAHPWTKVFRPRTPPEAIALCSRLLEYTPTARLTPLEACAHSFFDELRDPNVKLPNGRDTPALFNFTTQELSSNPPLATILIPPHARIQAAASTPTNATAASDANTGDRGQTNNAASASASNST

Compound | AC50
O=C(/C=C/c1ccc(O)cc1)CC(=O)/C=C/c1ccc(O)cc1 | 2140 nM (active)
